Assay results: PubChem BioAssay (NCATS)

Test: qHTS profiling of the MIPE4 collection as inhibitors of Plasmodium falciparum (DD2) proliferation (Rep 2) (AID 743346)
Conditions: P. falciparum Dd2 in erythrocytes, SYBR Green DNA, 72 h; at 28.5 µM
Outline: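 Erythrocytes infected with P. falciparum (0.3% parasitemia, 2.5% hematocrit) incubated with compounds 72 h at 37 C, 5% CO2. Lysis with saponin/Triton buffer containing SYBR Green I, overnight at room temperature in the dark; DNA fluorescence (485/535 nm) normalised to 0.29 uM artemisinin and DMSO.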

Structure (SMILES)	parasite growth, % of control (lower = inhibition) [%]
CC(C)(C)[C@]1(O)C[C@@H]2OC(=O)C[C@@]23C(=O)O[C@@H]2OC(=O)[C@H](O)C213 (some centres not stated)	81.5
O=C(Nc1ccncc1)C(=O)c1cn(Cc2ccc(Cl)cc2)c2ccccc12	81.4
O=[N+]([O-])c1ncc[nH]1	101
COc1cc2cc(c1Cl)N(C)C(=O)C[C@H](OC(=O)C(C)C)[C@]1(C)O[C@H]1[C@H](C)[C@@H]1C[C@@](O)(NC(=O)O1)[C@H](OC)C=CC=C(C)C2	21.9
CC(=Cc1csc(C)n1)[C@@H]1C[C@H]2O[C@@H]2CCC[C@H](C)[C@@H](O)[C@@H](C)C(=O)C(C)(C)[C@@H](O)CC(=O)O1	36.4
CC(=O)O[C@@]12CO[C@H]1C[C@H](O)[C@@]1(C)C(=O)[C@H](O)C3=C(C)[C@@H](O)C[C@@](O)([C@@H](OC(=O)c4ccccc4)[C@@H]21)C3(C)C	42.4
CC(C)[C@]12O[C@@H]1[C@@H]1O[C@]13[C@]1(O[C@H]1C[C@@H]1C4=C(CC[C@@]13C)C(=O)OC4)[C@H]2O	49.4
C[C@H]1CCCC=CC2C[C@H](O)C[C@@H]2[C@H](O)C=CC(=O)O1 (some centres not stated)	9.15
COC1=C[C@@H]2[C@@H]3Cc4ccc(OC)c(O)c4[C@]2(CCN3C)CC1=O	34.6
COc1cccc2c1[C@]13CCN(CC4CC4)[C@H](C2)[C@]1(OC)CCC(=O)C3	31.9
C[C@]12CC[C@H](O)CC1=CC[C@H]1[C@H]3CCC(=O)[C@@]3(C)CC[C@@H]12	108
O=c1[nH]c2ccc(Cl)cc2c(N[C@@H]2CN3CCC2CC3)c1-c1nc2ccccc2[nH]1	8.84
